Our source for the Potency and cytotoxicity values is PubChem BioAssay (Tox21).

Activity calls are given as the source filed them. Entries that show only a call come without a potency. The call rests on the fitted dose curve; in most records, active means well fitted activation curve with a large enough effect in the repeat runs; inconclusive means weak or mixed curves; inactive means flat fitted curve, though single readings scatter.

A short description of this experiment: A CellTox Green Cytotoxicity Assay to monitor cytotoxicity in HepG2 cells - 0 hour (AID 1224882). Further: nearly all actives have a fitted effect of over 35% in size. The note with it: CellTox Green fluorescence; series mostly up to 76.8 µM. An excerpt:
National Center for Advancing Translational Sciences [NCATS]
NIH Chemical Genomics Center [NCGC]
U.S. Environmental Protection Agency [EPA]
National Institutes of Environmental Health Sciences [NIEHS]
National Toxicology Program [NTP]
Cell-based models are critical for drug discovery. Determining the natural cytotoxic effects resulting from test compounds is an essential research activity. A CellTox Green Cytotoxicity Assay to monitor cytotoxicity in real time of continues cell culture during 40 hours of the compound treatment was used to screen Tox21 10K library compounds in HepG2 cells. CellTox Green Cytotoxicity Assay is a nonlytic, homogeneous, biofluorescent method to measure cytotoxicity in cell culture after experimental manipulation. The assay system uses a proprietary asymmetric cyanine dye that is excluded from viable cells but preferentially stains the dead cell's DNA. […] Viable cells produce no appreciable increases in fluorescence. Therefore, the fluorescence signal produced by the binding interaction with dead cell DNA is proportional to cytotoxicity.
The mixture of HepG2 cell suspension and reagents were dispensed at 600cells/6 ul/well in 1536-well tissue culture treated black solid bottom plates using a Multidrop dispenser. After the assay plates were incubated at a 37 C/5% CO2 incubator for 5 hours, 23 nL of compounds dissolved in DMSO, positive and negative controls was transferred to the assay plate by a pintool work station. The plates were incubated at 37 C for 40 hours. The fluorescence intensity were measured at 0h, 8h, 16h, 24h, 32h and 40h time points using ViewLux plate reader during compound treatment.
Consider `O=C(/C=C/c1ccccc1)OC/C=C/c1ccccc1`, for which the Potency result was “inactive”.
On to `C=C(CC)C(=O)c1ccc(OCC(=O)O)c(Cl)c1Cl`, for which the Potency result is “inactive”.
The same measure, in the same setting: with `COC(C)=O` the entry was “inactive”; with `O=C(c1ccc(O)c(O)c1)c1ccc(O)cc1O`, “inactive”; with `NC(=S)NC(N)=S`, “inactive”.
For the compound `CC(C)(C)c1csc(-c2cc3cc(OCc4ccccc4CC(=O)O)ccc3o2)n1`, the Potency entry was “inactive”.
On the same count and under the same terms, as for `CC(C(=O)O)c1ccc2c(c1)[nH]c1ccc(Cl)cc12` (stereo not given), the entry is “inactive”.
The same measure, in the same setting: as for `CCC(COC(=O)CCS)(COC(=O)CCS)COC(=O)CCS`, the entry is “inactive”; as for `O=S(=O)(O)c1ccc(Nc2nc(Nc3ccc(/C=C/c4ccc(Nc5nc(Nc6ccc(S(=O)(=O)O)cc6)nc(N(CCO)CCO)n5)cc4S(=O)(=O)O)c(S(=O)(=O)O)c3)nc(N(CCO)CCO)n2)cc1`, “inactive”.
`O=C(O)O`: the cytotoxicity was 0.722% [at 6.97 µM] (inactive).
Take `CCCCCCCC`: the Potency entry is “inactive”.
Still for that read-out and setting: with `Clc1nnc(Cl)c2ccccc12` the entry was “inactive”; with `C=Cc1cccc(C)c1`, “inactive”.
The same measure, in the same setting: with `O=C(O)c1cc(N=Nc2ccc([N+](=O)[O-])cc2)ccc1O` the entry was “inactive”.
For `COC(=O)C1=C(C)NC(C)=C(C(=O)OCCN2CCN(C(c3ccccc3)c3ccccc3)CC2)C1c1cccc([N+](=O)[O-])c1` (stereo not given), the Potency entry is “inactive”.
The same measure, in the same setting: with `CCOC(=O)NNc1ccc(N(CC)CC(C)O)nn1` (stereo not given) the entry was “inactive”; with `Cc1ccc(O)c(N)c1`, “inactive”; with `CCCCCCCCCCCCOC(=O)c1ccc(O)cc1`, “inactive”.
On to `CCO[C@@H]1O[C@H](C(COCc2ccccc2)OCc2ccccc2)[C@H](OCc2ccccc2)[C@H]1O` (stereo not given in full), for which the Potency result was “inactive”.
In the case of `[Cl][Pt-2]([Cl])([Cl])[Cl]`, the Potency result is “inactive”.
Same read-out and setting: with `CC(C)(C)C1CCC(=O)CC1` the entry was “inactive”; with `Cc1ccc(O)c(O)c1`, “inactive”.
Regarding `CCN(CCN)c1cccc(C)c1`, the Potency result is “inactive”.
Still for that read-out and setting: as for `CN(C)[C@@H](CCOc1cccc2ccccc12)c1ccccc1`, the entry is “inactive”.
Still for that read-out and setting: as for `CC(C)OC(=O)C(O)(CC(=O)O)CC(=O)O`, the entry is “inactive”; as for `C=C(C)c1cccc(C(=C)C)c1`, “inactive”; as for `COc1ccc2c(c1)c(CC(=O)OC/C=C(\C)CC/C=C(\C)CCC=C(C)C)c(C)n2C(=O)c1ccc(Cl)cc1`, “inactive”.
Take `Nc1nc(N)nc(-c2cc(Cl)ccc2Cl)n1`: the Potency entry is “inactive”.
As for `Cc1cc(C(C)(C)C)c(O)c(C)c1Cn1c(=O)n(Cc2c(C)cc(C(C)(C)C)c(O)c2C)c(=O)n(Cc2c(C)cc(C(C)(C)C)c(O)c2C)c1=O`, the Potency entry was “inactive”.
The same measure, in the same setting: with `CCCCN(CCCC)CC(O)c1cc(Cl)cc2c1-c1ccc(Cl)cc1/C2=C/c1ccc(Cl)cc1` (stereo not given) the entry was “inactive”; with `O=S(=O)(O)c1ccccc1/C=C/c1ccc(-c2ccc(/C=C/c3ccccc3S(=O)(=O)O)cc2)cc1`, “inactive”; with `[Cu+]`, “inactive”.
With `NC[C@H]1O[C@H](O[C@H]2[C@H](O[C@@H]3O[C@H](CO)[C@@H](O)[C@H]3O)C(O)[C@H](N)C[C@@H]2N)[C@H](N)[C@@H](O)[C@@H]1O` (stereo not given in full), the cytotoxicity was 11.3% [at 6.97 µM] (inactive).
On to `OCCN1CCN(CCCN2c3ccccc3Sc3ccc(C(F)(F)F)cc32)CC1`, for which the Potency entry was “inactive”.
For the compound `Cc1c(C)c2c(c(C)c1O)CC[C@@](C)(CCC[C@H](C)CCC[C@H](C)CCCC(C)C)O2`, the Potency entry was “inactive”.
Still for that read-out and setting: as for `S=C([S-])NCCNC(=S)[S-].S=C([S-])NCCNC(=S)[S-].[Mn+2].[Zn+2]`, the entry is “inactive”; as for `C#C[C@]1(OC(C)=O)CC[C@H]2[C@@H]3CCC4=C[C@@H](OC(C)=O)CC[C@@H]4[C@H]3CC[C@@]21C`, “inactive”; as for `CC[C@H](C)COC(=O)/C=C/c1ccc(N=Cc2ccc(OC)cc2)cc1`, “inactive”.
As for `CCCCCCC1CCCC(=O)O1` (stereo not given), the Potency result was “inactive”.
As to `CCCCCCCCCCCCOCCOCCOCCOCCOCCOCCOCCOCCOCCO`, the Potency result is “inactive”.
